The supplement of paper PMC10849652
Targets with a hit are over-represented here; the source holds about 8,800 in all. About 0.5% of all pairs of compound and target were hits. Values without a mark were called inactive.

Columns and labels:
Test in all cases: log2 fold change, soluble protein after heating vs DMSO (PISA); higher = thermal stabilisation; K562 lysate, 10 uM; active = over 0.2 and 3.5 SD of the protein, either way, in both replicates (recomputed)
[1] = compound: C1=CC=C(C=C1)[C@H](COC2=CC3=C(C=C2)NC(=O)N3)NC(=O)C4=CC=CN(C4=O)CC5=CC(=C(C=C5)F)F
Method in brief: (§1)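 Pellets of K562 cells were dounce-homogenised in PBS pH 7.4 with 1 mM MgCl2, and the crude extract was held at 1 mg/mL protein for a 30 min treatment with 10 μM compound. Aliquots were heated for 3 min over 48°C-58°C and pooled before NP-40 was added to 0.5% at 4°C. The supernatant from 21,000xg for 90 min was quantified by TMTpro 16plex LC-MS/MS with channel sums equalised. Values are reported from duplicates as log-two fold change in thermal stability relative to solvent controls.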

[2] = compound: CC1=C(SC2=C1C(=N[C@H](C3=NN=C(N32)C)CC(=O)N)C4=CC=C(C=C4)Cl)C
Method in brief: as §1

[3] = compound: CC1=C2C(=CC=C1)N=C(N(C2=O)C3=CC=CC=C3C)CN4C=NC5=C(N=CN=C54)N
Method in brief: as §1

[4] = compound: Cc1sc2c(c1C)C(c1ccc(Cl)cc1)=N[C@@H](CC(=O)OC(C)(C)C)c1nnc(C)n1-2
Method in brief: as §1

[5] = compound: c1ccc([C@@H]2C[C@H]2NC2CCNCC2)cc1
Method in brief: as §1

UniProt Q9BZD4, sequence (Q9BZD4 whole entry, looked up): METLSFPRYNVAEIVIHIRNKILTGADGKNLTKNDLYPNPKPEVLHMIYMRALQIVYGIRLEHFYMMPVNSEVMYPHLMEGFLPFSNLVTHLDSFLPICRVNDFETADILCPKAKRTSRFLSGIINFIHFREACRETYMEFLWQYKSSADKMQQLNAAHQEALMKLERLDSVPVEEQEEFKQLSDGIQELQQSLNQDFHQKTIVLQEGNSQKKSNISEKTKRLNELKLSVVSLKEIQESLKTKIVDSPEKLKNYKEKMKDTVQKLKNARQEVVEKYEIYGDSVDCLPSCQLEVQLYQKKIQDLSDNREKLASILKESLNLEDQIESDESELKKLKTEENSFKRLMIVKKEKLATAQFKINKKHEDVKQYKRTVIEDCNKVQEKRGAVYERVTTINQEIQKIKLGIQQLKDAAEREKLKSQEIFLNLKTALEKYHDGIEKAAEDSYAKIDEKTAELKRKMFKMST
UniProt Q5VZE5, sequence (Q5VZE5 whole entry, looked up): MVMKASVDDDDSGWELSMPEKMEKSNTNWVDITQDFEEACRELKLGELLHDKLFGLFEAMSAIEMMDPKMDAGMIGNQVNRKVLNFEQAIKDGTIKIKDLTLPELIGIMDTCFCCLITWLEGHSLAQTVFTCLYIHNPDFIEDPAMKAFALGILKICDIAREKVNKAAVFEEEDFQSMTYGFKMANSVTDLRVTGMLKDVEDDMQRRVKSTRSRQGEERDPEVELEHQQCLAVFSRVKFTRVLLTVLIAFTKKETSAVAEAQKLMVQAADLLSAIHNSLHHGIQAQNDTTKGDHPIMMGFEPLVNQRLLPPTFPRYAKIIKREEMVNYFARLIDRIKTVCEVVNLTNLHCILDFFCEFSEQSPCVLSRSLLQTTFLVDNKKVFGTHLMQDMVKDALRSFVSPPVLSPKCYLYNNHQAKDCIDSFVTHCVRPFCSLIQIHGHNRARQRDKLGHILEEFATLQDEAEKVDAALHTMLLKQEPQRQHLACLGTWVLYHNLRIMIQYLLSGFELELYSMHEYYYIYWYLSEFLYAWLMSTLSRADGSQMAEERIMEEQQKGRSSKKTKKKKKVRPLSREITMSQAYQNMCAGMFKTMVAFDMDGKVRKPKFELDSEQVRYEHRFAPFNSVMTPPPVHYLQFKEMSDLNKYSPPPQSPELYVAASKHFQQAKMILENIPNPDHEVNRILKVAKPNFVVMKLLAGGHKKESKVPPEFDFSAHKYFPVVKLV
UniProt Q14934, sequence (Q14934 whole entry, looked up): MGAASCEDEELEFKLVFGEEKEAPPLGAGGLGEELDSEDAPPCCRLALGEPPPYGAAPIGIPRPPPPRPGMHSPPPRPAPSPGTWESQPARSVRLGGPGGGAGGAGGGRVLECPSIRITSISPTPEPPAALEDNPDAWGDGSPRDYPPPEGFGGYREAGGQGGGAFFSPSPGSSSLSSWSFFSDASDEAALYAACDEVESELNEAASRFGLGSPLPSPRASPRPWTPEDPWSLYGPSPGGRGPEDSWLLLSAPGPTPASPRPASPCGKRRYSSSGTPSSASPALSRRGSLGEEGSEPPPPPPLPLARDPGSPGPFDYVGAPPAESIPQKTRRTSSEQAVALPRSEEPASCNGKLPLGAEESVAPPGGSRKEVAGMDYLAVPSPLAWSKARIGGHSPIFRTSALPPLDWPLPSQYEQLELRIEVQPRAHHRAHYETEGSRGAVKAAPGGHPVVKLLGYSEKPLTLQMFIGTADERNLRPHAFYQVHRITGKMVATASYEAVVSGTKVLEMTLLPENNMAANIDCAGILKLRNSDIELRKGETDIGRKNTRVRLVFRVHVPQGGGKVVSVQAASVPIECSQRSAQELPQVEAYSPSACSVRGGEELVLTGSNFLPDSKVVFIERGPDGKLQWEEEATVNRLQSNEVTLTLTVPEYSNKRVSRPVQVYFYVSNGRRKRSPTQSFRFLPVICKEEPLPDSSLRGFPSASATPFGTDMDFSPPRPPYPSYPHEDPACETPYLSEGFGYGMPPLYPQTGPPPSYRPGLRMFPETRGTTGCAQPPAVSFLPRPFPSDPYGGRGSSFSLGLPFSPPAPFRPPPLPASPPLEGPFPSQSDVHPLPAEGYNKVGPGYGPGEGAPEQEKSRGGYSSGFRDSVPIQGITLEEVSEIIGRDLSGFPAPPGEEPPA
UniProt Q9Y314, sequence (Q9Y314 whole entry, looked up): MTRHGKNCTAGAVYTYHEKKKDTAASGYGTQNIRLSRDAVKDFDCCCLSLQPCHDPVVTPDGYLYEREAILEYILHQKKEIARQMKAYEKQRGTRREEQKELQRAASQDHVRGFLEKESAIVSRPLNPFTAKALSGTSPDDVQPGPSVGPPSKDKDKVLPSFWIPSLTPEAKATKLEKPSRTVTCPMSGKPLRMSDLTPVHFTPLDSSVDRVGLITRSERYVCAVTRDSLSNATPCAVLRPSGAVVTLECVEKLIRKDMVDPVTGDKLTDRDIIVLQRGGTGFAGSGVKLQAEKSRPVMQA
UniProt P00480, sequence (P00480 whole entry, looked up): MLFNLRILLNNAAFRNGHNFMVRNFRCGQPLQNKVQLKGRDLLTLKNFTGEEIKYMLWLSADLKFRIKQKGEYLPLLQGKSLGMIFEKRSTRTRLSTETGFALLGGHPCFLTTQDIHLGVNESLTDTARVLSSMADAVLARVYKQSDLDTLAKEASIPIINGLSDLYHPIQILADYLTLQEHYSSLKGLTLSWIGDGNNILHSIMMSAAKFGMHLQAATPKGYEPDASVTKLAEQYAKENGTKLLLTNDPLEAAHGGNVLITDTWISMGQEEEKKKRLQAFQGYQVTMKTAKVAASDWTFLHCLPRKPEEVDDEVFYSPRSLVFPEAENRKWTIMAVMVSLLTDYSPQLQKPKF
UniProt Q9Y530, sequence (Q9Y530 whole entry, looked up): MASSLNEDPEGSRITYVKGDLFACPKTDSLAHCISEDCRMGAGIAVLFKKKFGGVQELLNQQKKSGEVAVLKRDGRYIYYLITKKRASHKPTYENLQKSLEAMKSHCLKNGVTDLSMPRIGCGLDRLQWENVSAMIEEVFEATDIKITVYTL
UniProt Q96RE7, sequence (Q96RE7 whole entry, looked up): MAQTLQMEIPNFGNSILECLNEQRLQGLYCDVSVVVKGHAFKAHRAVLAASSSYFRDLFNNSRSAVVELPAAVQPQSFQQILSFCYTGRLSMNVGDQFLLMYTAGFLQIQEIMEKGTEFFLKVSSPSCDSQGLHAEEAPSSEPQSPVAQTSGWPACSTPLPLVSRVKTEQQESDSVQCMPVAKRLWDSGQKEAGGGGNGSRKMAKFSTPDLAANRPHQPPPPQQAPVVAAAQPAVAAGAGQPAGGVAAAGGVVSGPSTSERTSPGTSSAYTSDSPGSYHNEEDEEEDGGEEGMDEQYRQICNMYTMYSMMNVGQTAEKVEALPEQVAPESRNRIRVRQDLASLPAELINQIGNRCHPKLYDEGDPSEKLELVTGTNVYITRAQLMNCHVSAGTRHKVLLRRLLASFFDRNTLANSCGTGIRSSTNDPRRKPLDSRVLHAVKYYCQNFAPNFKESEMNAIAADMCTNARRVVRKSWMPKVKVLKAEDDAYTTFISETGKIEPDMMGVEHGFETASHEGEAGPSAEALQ
UniProt P40261, sequence (P40261 whole entry, looked up): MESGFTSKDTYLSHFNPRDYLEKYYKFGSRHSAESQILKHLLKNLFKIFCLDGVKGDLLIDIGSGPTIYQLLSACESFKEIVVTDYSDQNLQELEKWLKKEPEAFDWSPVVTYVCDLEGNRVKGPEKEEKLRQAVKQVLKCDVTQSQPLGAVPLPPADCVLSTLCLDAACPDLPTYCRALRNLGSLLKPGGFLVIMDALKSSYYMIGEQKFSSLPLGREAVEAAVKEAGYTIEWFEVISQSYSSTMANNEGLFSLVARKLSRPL
UniProt O75607, sequence (O75607 whole entry, looked up): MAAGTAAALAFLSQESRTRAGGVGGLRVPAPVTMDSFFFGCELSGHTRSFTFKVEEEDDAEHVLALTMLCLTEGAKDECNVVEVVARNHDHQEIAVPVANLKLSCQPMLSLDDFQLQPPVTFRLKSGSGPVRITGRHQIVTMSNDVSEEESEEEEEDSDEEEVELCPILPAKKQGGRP
UniProt Q6N063, sequence (Q6N063 whole entry, looked up): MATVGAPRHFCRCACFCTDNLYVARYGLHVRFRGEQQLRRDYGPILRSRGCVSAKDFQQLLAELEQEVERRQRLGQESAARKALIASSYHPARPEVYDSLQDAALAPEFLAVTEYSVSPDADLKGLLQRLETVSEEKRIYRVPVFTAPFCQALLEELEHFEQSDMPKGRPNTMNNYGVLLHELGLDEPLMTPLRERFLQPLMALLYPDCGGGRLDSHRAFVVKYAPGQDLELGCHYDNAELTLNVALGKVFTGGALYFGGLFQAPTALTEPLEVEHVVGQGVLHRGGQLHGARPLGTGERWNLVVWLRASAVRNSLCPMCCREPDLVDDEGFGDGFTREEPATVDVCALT
UniProt Q9NZT2, sequence (Q9NZT2 whole entry, looked up): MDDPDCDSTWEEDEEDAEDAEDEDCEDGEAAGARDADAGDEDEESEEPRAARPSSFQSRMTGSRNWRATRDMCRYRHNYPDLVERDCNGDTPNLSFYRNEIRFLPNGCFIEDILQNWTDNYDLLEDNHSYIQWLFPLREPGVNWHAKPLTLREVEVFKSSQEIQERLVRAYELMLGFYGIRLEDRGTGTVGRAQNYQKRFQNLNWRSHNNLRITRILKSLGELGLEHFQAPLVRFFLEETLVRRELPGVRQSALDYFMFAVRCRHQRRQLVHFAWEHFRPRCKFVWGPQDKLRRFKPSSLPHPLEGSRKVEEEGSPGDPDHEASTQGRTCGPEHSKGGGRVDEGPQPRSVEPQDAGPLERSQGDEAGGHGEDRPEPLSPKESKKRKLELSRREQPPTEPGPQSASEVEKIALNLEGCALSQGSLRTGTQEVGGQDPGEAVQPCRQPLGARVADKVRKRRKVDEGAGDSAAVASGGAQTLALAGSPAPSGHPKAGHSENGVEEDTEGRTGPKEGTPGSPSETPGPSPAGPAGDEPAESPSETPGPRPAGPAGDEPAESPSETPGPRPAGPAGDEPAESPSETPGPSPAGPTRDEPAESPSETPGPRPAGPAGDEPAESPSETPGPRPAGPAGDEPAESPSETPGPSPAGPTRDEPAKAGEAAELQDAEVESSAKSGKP

**Q.** Which results are given for NEBL (UniProt O76041)?
**A.** log2 fold change [1]: -0.074; log2 fold change [2]: 0.011; log2 fold change [3]: 0.047; log2 fold change [4]: 0.043; log2 fold change [5]: 0.014

**Q.** NACC1 (UniProt Q96RE7) was tested. Which log2 fold change [1] did it give?
**A.** 0.013

**Q.** And the log2 fold change [2]?
**A.** -0.004

**Q.** And the log2 fold change [3]?
**A.** 0.027

**Q.** And the log2 fold change [4]?
**A.** 0.013

**Q.** What about the log2 fold change [5] of the same target?
**A.** 0.033

**Q.** Which results are given for OAT (UniProt P04181)?
**A.** log2 fold change [1]: 0.029; log2 fold change [2]: 0.031; log2 fold change [3]: 0.038; log2 fold change [4]: 0.034; log2 fold change [5]: -0.018

**Q.** Which results are given for MT-CYB (UniProt P00156)?
**A.** log2 fold change [1]: 0.062; log2 fold change [2]: -0.091; log2 fold change [3]: -0.052; log2 fold change [4]: -0.132; log2 fold change [5]: -0.468

**Q.** Which log2 fold change [1] does the source give for NAA30 (UniProt Q147X3) here?
**A.** 0

**Q.** And the log2 fold change [2]?
**A.** 0.018

**Q.** And the log2 fold change [3]?
**A.** 0.033

**Q.** What about the log2 fold change [4] of the same target?
**A.** 0.02

**Q.** And the log2 fold change [5]?
**A.** -0.013

**Q.** Which log2 fold change [1] does the source give for NUF2 (UniProt Q9BZD4) here?
**A.** -0.03

**Q.** And the log2 fold change [2]?
**A.** 0.008

**Q.** What about the log2 fold change [3] of the same target?
**A.** 0.018

**Q.** And the log2 fold change [4]?
**A.** 0.007

**Q.** And the log2 fold change [5]?
**A.** 0.016

**Q.** Which log2 fold change [1] does the source give for NOSIP (UniProt Q9Y314) here?
**A.** 0.018

**Q.** And the log2 fold change [2]?
**A.** -0.005

**Q.** What about the log2 fold change [3] of the same target?
**A.** -0.018

**Q.** What about the log2 fold change [4] of the same target?
**A.** 0.019

**Q.** What about the log2 fold change [5] of the same target?
**A.** 0.012

**Q.** For NCOR2 (UniProt C9J0Q5), which log2 fold change [1] is on record?
**A.** 0.045

**Q.** What about the log2 fold change [2] of the same target?
**A.** 0.033

**Q.** What about the log2 fold change [3] of the same target?
**A.** -0.031

**Q.** And the log2 fold change [4]?
**A.** 0.048

**Q.** And the log2 fold change [5]?
**A.** -0.006

**Q.** With MRPS12 (UniProt O15235) as the target, how does the log2 fold change [1] read?
**A.** 0

**Q.** And the log2 fold change [2]?
**A.** 0.019

**Q.** And the log2 fold change [3]?
**A.** 0.053

**Q.** And the log2 fold change [4]?
**A.** 0.039

**Q.** What about the log2 fold change [5] of the same target?
**A.** 0.026

**Q.** With NFATC4 isoform 2 (UniProt Q14934) as the target, how does the log2 fold change [1] read?
**A.** -0.077

**Q.** And the log2 fold change [2]?
**A.** 0.015

**Q.** What about the log2 fold change [3] of the same target?
**A.** 0

**Q.** What about the log2 fold change [4] of the same target?
**A.** -0.112

**Q.** What about the log2 fold change [5] of the same target?
**A.** -0.197

**Q.** For OTC (UniProt P00480), which log2 fold change [1] is on record?
**A.** -0.11

**Q.** What about the log2 fold change [2] of the same target?
**A.** 0.131

**Q.** And the log2 fold change [3]?
**A.** -0.028

**Q.** And the log2 fold change [4]?
**A.** -0.38

**Q.** What about the log2 fold change [5] of the same target?
**A.** -2.16 (active)

**Q.** How did the log2 fold change [1] turn out when NPM3 (UniProt O75607) was run?
**A.** 0.172

**Q.** What about the log2 fold change [2] of the same target?
**A.** -0.045

**Q.** And the log2 fold change [3]?
**A.** -0.009

**Q.** And the log2 fold change [4]?
**A.** -0.03

**Q.** And the log2 fold change [5]?
**A.** -0.157

**Q.** With NAA35 (UniProt Q5VZE5) as the target, how does the log2 fold change [1] read?
**A.** 0.004

**Q.** And the log2 fold change [2]?
**A.** 0.066

**Q.** What about the log2 fold change [3] of the same target?
**A.** -0.023

**Q.** What about the log2 fold change [4] of the same target?
**A.** -0.002

**Q.** What about the log2 fold change [5] of the same target?
**A.** 0.086

**Q.** How did the log2 fold change [1] turn out when OGFR (UniProt Q9NZT2) was run?
**A.** -0.016

**Q.** And the log2 fold change [2]?
**A.** 0.001

**Q.** And the log2 fold change [3]?
**A.** 0.012

**Q.** What about the log2 fold change [4] of the same target?
**A.** -0.038

**Q.** What about the log2 fold change [5] of the same target?
**A.** 0.088

**Q.** With NCKAP1L (UniProt P55160) as the target, how does the log2 fold change [1] read?
**A.** -0.002

**Q.** What about the log2 fold change [2] of the same target?
**A.** 0.021

**Q.** And the log2 fold change [3]?
**A.** -0.106

**Q.** What about the log2 fold change [4] of the same target?
**A.** -0.061

**Q.** What about the log2 fold change [5] of the same target?
**A.** 0.005

**Q.** Which log2 fold change [1] does the source give for NUP205 (UniProt Q92621) here?
**A.** -0.042

**Q.** What about the log2 fold change [2] of the same target?
**A.** -0.019

**Q.** What about the log2 fold change [3] of the same target?
**A.** 0.045

**Q.** And the log2 fold change [4]?
**A.** 0.006

**Q.** And the log2 fold change [5]?
**A.** -0.001

**Q.** For PANK2 (UniProt Q9BZ23), which log2 fold change [1] is on record?
**A.** 0.024

**Q.** And the log2 fold change [2]?
**A.** 0.081

**Q.** What about the log2 fold change [3] of the same target?
**A.** -0.021

**Q.** And the log2 fold change [4]?
**A.** 0.019

**Q.** And the log2 fold change [5]?
**A.** -0.077

**Q.** How did the log2 fold change [1] turn out when OARD1 (UniProt Q9Y530) was run?
**A.** -0.005

**Q.** And the log2 fold change [2]?
**A.** -0.014

**Q.** And the log2 fold change [3]?
**A.** 0.035

**Q.** And the log2 fold change [4]?
**A.** 0.044

**Q.** And the log2 fold change [5]?
**A.** -0.005

**Q.** How did the log2 fold change [1] turn out when NOA1 (UniProt Q8NC60) was run?
**A.** -0.087

**Q.** And the log2 fold change [2]?
**A.** 0.099

**Q.** What about the log2 fold change [3] of the same target?
**A.** 0.023

**Q.** What about the log2 fold change [4] of the same target?
**A.** -0.014

**Q.** And the log2 fold change [5]?
**A.** -0.07

**Q.** How did the log2 fold change [1] turn out when NNMT (UniProt P40261) was run?
**A.** 0.003

**Q.** And the log2 fold change [2]?
**A.** 0.05

**Q.** And the log2 fold change [3]?
**A.** 0.027

**Q.** And the log2 fold change [4]?
**A.** -0.011

**Q.** What about the log2 fold change [5] of the same target?
**A.** -0.027

**Q.** What does the source list for MRPS31 (UniProt Q92665)?
**A.** log2 fold change [1]: -0.019; log2 fold change [2]: -0.048; log2 fold change [3]: 0.046; log2 fold change [4]: 0.014; log2 fold change [5]: 0.014

**Q.** For OGFOD2 (UniProt Q6N063), which log2 fold change [1] is on record?
**A.** -0.079

**Q.** What about the log2 fold change [2] of the same target?
**A.** 0.049

**Q.** What about the log2 fold change [3] of the same target?
**A.** -0.07

**Q.** And the log2 fold change [4]?
**A.** 0.033

**Q.** What about the log2 fold change [5] of the same target?
**A.** 0.076

**Q.** Which log2 fold change [1] does the source give for NMRAL1 (UniProt Q9HBL8) here?
**A.** -0.09

**Q.** What about the log2 fold change [2] of the same target?
**A.** 0.049

**Q.** What about the log2 fold change [3] of the same target?
**A.** 0.009

**Q.** And the log2 fold change [4]?
**A.** -0.071

**Q.** What about the log2 fold change [5] of the same target?
**A.** -0.027

**Q.** MVB12A (UniProt Q96EY5) was tested. Which log2 fold change [1] did it give?
**A.** 0.006

**Q.** What about the log2 fold change [2] of the same target?
**A.** 0.032

**Q.** And the log2 fold change [3]?
**A.** 0.017

**Q.** What about the log2 fold change [4] of the same target?
**A.** 0.032

**Q.** And the log2 fold change [5]?
**A.** 0.059

**Q.** MTA2 (UniProt O94776) was tested. Which log2 fold change [1] did it give?
**A.** 0

**Q.** And the log2 fold change [2]?
**A.** 0.015

**Q.** What about the log2 fold change [3] of the same target?
**A.** -0.004

**Q.** And the log2 fold change [4]?
**A.** 0.015

**Q.** And the log2 fold change [5]?
**A.** 0.031
